Consider one compound from ChEMBL document CHEMBL2218924, “A broad activity screen in support of a chemogenomic map for kinase signalling research and drug discovery” (Biochem J, 2013).

Usually residual activity stands for the signal under treatment as a percentage of the control signal.

The target of test [1] is T1, Ephrin type-A receptor 3 (Homo sapiens) (UniProt P29320).
T1 sequence (whole entry): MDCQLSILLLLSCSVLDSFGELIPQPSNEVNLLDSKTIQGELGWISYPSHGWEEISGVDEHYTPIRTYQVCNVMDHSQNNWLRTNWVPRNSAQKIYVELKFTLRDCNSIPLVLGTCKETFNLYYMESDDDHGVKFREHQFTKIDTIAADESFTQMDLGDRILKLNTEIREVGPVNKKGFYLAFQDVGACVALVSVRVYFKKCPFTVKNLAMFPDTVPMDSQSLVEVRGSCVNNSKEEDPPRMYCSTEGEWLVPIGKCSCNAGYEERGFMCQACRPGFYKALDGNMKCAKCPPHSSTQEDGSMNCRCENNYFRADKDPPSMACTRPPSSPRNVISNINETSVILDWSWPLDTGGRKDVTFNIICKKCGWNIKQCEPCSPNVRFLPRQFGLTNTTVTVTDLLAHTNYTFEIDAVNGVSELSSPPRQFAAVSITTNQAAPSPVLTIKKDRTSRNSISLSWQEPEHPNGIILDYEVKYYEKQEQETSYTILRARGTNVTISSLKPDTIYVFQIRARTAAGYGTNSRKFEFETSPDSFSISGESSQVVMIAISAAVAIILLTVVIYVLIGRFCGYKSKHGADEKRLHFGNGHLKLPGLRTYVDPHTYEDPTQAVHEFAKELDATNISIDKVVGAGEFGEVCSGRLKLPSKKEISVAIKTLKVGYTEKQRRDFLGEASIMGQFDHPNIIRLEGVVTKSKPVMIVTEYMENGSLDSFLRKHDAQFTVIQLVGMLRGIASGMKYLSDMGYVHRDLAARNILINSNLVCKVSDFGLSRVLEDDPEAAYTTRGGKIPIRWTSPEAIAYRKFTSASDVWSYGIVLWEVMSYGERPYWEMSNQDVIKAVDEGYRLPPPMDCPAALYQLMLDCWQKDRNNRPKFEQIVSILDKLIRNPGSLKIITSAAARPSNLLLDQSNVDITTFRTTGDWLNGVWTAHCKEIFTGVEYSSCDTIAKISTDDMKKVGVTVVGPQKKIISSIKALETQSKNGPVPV
The conditions noted are these: at 10 µM.

In test [2] the target is Ephrin type-A receptor 4 (Homo sapiens) (UniProt P54764). To be noted: at 1 µM.
Chain of Ephrin type-A receptor 4 (Homo sapiens) (P54764 whole entry): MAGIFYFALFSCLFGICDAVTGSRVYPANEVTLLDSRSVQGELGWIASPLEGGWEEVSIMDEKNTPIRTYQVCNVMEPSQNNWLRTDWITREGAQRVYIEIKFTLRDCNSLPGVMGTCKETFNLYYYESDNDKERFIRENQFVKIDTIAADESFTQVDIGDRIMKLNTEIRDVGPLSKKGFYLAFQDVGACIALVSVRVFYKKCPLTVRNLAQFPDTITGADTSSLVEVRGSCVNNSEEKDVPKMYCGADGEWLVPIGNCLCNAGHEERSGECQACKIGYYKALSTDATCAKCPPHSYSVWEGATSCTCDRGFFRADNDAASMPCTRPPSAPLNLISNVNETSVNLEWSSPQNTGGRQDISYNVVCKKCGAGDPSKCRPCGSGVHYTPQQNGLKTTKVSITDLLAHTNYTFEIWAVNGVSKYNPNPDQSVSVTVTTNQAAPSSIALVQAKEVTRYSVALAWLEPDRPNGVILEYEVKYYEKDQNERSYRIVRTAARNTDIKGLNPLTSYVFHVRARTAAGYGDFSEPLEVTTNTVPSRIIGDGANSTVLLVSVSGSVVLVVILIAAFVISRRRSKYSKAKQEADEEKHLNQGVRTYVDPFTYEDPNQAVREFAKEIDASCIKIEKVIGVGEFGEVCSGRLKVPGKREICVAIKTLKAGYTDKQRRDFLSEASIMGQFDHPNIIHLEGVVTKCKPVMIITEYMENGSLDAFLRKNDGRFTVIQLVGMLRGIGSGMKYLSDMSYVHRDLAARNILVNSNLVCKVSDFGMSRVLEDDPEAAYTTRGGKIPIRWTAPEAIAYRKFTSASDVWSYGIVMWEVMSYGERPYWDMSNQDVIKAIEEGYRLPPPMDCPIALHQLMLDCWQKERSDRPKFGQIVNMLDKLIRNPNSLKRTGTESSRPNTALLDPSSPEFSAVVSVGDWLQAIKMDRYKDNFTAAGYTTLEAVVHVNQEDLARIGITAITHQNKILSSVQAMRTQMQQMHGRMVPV
Test [3] has the same target. The conditions noted are these: at 10 µM.
The target of test [4] is Ephrin type-A receptor 5 (Homo sapiens) (UniProt P54756). To be noted: at 1 µM.
Chain of Ephrin type-A receptor 5 (Homo sapiens) (P54756 whole entry): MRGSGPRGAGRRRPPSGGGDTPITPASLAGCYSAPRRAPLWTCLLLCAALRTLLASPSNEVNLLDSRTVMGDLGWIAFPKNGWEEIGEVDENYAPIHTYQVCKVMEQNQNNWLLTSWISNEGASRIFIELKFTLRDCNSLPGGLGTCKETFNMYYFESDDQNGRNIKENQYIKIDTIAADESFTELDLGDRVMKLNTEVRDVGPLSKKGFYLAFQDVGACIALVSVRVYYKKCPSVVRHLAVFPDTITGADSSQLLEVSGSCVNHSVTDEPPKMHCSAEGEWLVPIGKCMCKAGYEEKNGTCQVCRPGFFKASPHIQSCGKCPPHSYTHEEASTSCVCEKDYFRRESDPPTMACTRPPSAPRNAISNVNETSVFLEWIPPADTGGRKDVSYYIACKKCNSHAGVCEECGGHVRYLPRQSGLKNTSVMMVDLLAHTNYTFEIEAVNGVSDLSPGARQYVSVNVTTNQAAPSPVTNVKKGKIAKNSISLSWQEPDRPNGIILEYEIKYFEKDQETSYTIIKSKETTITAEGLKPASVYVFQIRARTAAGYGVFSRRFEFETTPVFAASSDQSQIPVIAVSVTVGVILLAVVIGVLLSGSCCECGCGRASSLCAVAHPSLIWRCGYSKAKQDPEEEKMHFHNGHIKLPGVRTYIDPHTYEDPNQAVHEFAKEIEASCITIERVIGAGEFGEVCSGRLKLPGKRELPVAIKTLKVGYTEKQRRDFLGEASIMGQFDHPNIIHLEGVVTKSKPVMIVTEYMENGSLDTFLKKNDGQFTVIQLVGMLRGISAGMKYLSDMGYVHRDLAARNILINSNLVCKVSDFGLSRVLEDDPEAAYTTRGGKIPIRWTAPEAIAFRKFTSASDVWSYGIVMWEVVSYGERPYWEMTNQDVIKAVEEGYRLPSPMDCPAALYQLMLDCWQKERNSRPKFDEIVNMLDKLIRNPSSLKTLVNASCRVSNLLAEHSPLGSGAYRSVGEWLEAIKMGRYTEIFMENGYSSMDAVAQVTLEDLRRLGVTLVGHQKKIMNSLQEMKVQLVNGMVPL
Test [5] has the same target. The conditions noted are these: at 10 µM.
Test [6] has as its target Ephrin type-A receptor 7 (Homo sapiens) (UniProt Q15375). The conditions noted are these: at 1 µM.
Test [7] shares this target. To be noted: at 10 µM.
The target of test [8] is T2, Ephrin type-A receptor 8 (Homo sapiens) (UniProt P29322).
T2 sequence (whole entry): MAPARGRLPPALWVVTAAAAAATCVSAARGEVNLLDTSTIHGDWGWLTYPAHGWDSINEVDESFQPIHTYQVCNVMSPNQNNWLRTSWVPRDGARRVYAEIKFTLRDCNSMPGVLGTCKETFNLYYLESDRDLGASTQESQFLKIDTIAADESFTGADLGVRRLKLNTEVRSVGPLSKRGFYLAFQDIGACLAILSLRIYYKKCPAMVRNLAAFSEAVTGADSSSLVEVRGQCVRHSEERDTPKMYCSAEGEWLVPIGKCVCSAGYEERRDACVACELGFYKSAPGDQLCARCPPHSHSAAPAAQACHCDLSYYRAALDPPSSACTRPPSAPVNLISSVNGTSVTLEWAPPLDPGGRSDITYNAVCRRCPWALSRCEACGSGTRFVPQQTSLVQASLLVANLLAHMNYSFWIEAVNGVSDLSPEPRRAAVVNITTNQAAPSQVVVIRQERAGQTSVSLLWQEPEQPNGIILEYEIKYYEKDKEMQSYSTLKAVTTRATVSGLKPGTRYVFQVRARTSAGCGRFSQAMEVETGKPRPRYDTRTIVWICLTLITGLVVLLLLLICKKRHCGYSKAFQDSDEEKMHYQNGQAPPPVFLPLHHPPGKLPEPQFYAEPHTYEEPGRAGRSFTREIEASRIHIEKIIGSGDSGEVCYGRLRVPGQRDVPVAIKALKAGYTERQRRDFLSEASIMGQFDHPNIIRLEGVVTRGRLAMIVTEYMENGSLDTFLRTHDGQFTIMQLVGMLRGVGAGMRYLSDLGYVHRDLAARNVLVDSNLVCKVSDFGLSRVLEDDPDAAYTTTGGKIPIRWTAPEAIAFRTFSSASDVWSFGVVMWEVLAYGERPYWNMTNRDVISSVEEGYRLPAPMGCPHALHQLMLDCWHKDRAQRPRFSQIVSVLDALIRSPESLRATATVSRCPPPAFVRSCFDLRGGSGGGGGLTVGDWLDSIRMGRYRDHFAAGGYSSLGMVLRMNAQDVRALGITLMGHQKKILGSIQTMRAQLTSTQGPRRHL
To be noted: at 1 µM.

The target of test [9] is T2, Ephrin type-A receptor 8 (Homo sapiens). The conditions noted are these: at 10 µM.
For test [10], the target named is T3, Ephrin type-B receptor 1 (Homo sapiens) (UniProt P54762).
T3 sequence (whole entry): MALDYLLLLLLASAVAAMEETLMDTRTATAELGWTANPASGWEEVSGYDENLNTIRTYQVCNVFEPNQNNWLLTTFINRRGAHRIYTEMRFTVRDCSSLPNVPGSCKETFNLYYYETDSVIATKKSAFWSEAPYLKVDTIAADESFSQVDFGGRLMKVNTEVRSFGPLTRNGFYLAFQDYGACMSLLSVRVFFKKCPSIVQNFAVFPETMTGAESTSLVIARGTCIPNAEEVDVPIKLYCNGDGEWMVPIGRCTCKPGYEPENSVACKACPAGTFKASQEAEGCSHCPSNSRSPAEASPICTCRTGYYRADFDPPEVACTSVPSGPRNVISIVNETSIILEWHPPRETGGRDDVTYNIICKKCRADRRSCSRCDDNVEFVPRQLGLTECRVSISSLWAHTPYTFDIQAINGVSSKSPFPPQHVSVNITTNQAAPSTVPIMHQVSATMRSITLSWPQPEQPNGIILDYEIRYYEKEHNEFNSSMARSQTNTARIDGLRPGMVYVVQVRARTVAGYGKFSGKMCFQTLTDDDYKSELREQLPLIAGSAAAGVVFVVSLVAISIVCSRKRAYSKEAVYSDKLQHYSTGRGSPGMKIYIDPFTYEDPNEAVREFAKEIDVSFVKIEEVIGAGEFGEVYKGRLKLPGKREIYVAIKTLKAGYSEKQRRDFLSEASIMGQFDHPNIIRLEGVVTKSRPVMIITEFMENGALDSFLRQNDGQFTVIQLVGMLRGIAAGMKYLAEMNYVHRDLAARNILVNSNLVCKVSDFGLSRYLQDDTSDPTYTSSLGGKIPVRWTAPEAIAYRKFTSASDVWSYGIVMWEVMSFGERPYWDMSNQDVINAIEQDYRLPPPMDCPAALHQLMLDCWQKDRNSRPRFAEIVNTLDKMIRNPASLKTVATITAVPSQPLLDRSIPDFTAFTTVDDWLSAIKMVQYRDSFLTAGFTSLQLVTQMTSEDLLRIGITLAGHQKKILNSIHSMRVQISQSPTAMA
To be noted: at 1 µM.

Chain of Ephrin type-A receptor 7 (Homo sapiens) (Q15375 28-998 limits assumed): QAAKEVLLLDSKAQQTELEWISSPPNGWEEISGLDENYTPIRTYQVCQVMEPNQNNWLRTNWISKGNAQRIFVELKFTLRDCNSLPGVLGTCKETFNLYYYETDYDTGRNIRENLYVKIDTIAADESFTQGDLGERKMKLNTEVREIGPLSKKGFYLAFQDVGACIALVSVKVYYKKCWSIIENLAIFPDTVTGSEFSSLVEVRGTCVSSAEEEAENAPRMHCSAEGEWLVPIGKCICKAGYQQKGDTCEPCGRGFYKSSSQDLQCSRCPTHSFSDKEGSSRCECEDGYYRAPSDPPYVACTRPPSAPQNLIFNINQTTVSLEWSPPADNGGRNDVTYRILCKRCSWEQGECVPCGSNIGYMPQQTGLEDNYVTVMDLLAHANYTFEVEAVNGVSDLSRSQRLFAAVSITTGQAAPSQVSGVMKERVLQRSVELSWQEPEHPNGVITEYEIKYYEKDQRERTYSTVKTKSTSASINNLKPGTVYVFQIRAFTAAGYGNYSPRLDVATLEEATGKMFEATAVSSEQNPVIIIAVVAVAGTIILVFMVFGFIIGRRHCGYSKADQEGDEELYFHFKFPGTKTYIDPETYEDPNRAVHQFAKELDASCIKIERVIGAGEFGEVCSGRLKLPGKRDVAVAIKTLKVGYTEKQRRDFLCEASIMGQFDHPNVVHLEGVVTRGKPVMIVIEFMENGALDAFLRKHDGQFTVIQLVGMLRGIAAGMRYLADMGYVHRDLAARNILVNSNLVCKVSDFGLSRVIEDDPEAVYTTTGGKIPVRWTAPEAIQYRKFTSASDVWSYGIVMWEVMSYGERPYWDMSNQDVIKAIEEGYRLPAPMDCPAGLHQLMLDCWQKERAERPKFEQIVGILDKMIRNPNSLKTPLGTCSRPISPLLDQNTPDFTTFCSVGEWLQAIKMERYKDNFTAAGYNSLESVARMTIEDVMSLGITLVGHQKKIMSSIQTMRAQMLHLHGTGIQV

`CN(C)c1ccc(/C=C2\C(=O)Nc3ccccc32)cc1`: the residual activity in [1] amounted to 100%; in [2], 115%; in [3] it was 109%; in test [4], 108%; in [5] it was 112%; in test [6], 104%. The residual activity turned out to be 89% in [7], 102% in [8], 98% in test [9] and 100% in test [10].
